A selection: hits, their analogues and other compounds. The true share with any hit is near 19%.
DT40 TDP1 no CPT: qHTS for Inhibitors of human tyrosyl-DNA phosphodiesterase 1 (TDP1): qHTS in cells in absence of CPT | DT40 Tdp1-/- hTDP1 cells, no CPT, ATP luminescence, 48 h | Potency, µM (highest dose often 46.2 µM), for inactives: top-dose activity change, negative = growth inhibition, most hits filed as inhibitors | 15% of 420,000 active; also: potency is read from the fitted curve at half-maximal effect; nearly all actives have a fitted effect of over 55% in size
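Compound effects on proliferation are scored in DT40 Tdp1-/-;hTDP1 cells in the absence of CPT. ATP levels (CellTiter-Glo luminescence) are recorded after a ≥48 hr, 37 °C incubation.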
HT1080-NT tox: kills 2HG-producing HT-1080-NT fibrosarcoma cells; Potency, µM (series often up to 46.1 µM), inactives show top-dose activity, negative = less viability, most hits filed as cytotoxic; HT-1080-NT fibrosarcoma viability, CellTiter-Glo ATP luminescence, 48 h; 1.6% of 360,000 active;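 also: NT is the 2HG producing partner of a matched IDH1 knockdown line; potency is read from the fitted curve at half-maximal effect; 0% = DMSO-treated cells and -100% = media-only wells without cells; nearly all actives have a fitted effect of over 55% in size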
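Fibrosarcoma NT cells, 750 per well in 5% FBS RPMI, were exposed to compound for 48 hours. Viability: CellTiter-Glo luminescence.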
IL1B secr inh: blocks inflammasome-driven IL-1 beta release | THP-1 LPS/ATP IL-1B secretion, AlphaLISA, 16 h; active compounds read low | activity change, % at 57.5 µM | 4.7% of 360,000 active; in the data active = activity change below about -50%; inconclusive = mostly about -30% to -49%
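Secreted IL-1B measured by AlphaLISA bead assay after 16 h compound exposure of THP-1 cells; compounds (final up to 57.5 uM) added 1 h before LPS (250 ng/mL) and ATP (1.25 mM) stimulation; lower signal means less secretion.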
DT40 TDP1 CPT: DT40-hTDP1 cell growth loss with CPT; chicken DT40 Tdp1-/-;hTDP1 cells + 20 nM CPT, ATP luminescence, 48 h; Potency, µM (doses to about 46.2 µM), without a hit: top-dose activity change, negative = growth inhibition, actives largely listed as inhibitors; 12% of 420,000 active; also: potency is read from the fitted curve at half-maximal effect; nearly all actives have a fitted effect of over 55% in size
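Chicken DT40 Tdp1-/- cells stably complemented with human TDP1 were seeded at 400 cells/well in medium containing 20 nM camptothecin, exposed to pin-transferred compounds, and grown at 37 °C for at least 48 hr. Viability was read as ATP luminescence.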
HT1080 IDH1KD tx: kills HT-1080 cells with IDH1 knockdown; Potency, µM (series often up to 46.1 µM), inactives show top-dose activity, negative = toxicity, actives largely listed as cytotoxic; 2% of 360,000 active; HT-1080 IDH1 knockdown viability, ATP luminescence, 48 h;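 also: potency is read from the fitted curve at half-maximal effect; 0% = DMSO wells and -100% = cell-free medium wells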
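IDH1KD HT-1080 cells, 750/well, RPMI + 5% FBS; compound pinned after 2 h settling; 48 h, 37 °C; CellTiter-Glo luminescence; % activity normalised to DMSO and no-cell wells; curves fitted, classed by r2 and efficacy.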
Starred values were filed as active, the others as inactive; [ ] = another dose, or the depositor's remark. Unless noted, calls follow the shape of the dose curve; as a rule, active = well fitted curve in the direction sought with a large enough effect; inconclusive = small, poorly fitted or top-dose-only effect, or another doubt; inactive = no such curve, though single readings can be large; an effect the other way counts as inactive or inconclusive. Unless noted, % is scaled to controls: 0 for no effect and ±100 for the full control effect.

For CN(C)C(=O)CCc1ccc2c3c([nH]c2c1)[C@]1(CCC2CCCC2)[C@@H](C(=O)N2CCOCC2)C[C@H](CC(=O)NCc2cccc(C(F)(F)F)c2)C(=O)N1CC3 the results were DT40 TDP1 no CPT 15µM*, HT1080-NT tox -5%, IL1B secr inh -56*, DT40 TDP1 CPT 21µM* and HT1080 IDH1KD tx 3%.
Screening COc1cc2[nH]c(=O)n(CCCC(=O)N3CC=C(c4ccccc4)CC3)c(=O)c2cc1OC returned DT40 TDP1 no CPT 21µM*, HT1080-NT tox 2%, IL1B secr inh inconclusive, DT40 TDP1 CPT inconclusive and HT1080 IDH1KD tx 0%.
`N#CC1=C(N)NC(SCc2ccc(Cl)cc2)=C(C#N)C12CCCCC2` gave DT40 TDP1 no CPT inconclusive, HT1080-NT tox inconclusive, IL1B secr inh -5, DT40 TDP1 CPT inconclusive and HT1080 IDH1KD tx 21µM*.
Screening O=C(CSc1nnnn1-c1ccc(F)cc1)Nc1ccc(N2CCOCC2)c(Cl)c1 returned DT40 TDP1 no CPT inconclusive, HT1080-NT tox 0%, IL1B secr inh inconclusive, DT40 TDP1 CPT 15µM* and HT1080 IDH1KD tx 0%.
Cc1nc2ccc(NC(=O)NCCCO)cc2s1 was read as DT40 TDP1 no CPT -12%, HT1080-NT tox 7%, IL1B secr inh 11, DT40 TDP1 CPT -4% and HT1080 IDH1KD tx 12%.
`O=[N+]([O-])c1ccc(SCc2ccncc2)nc1` gave DT40 TDP1 no CPT -19%, HT1080-NT tox -4%, IL1B secr inh 14, DT40 TDP1 CPT -17% and HT1080 IDH1KD tx -4%.
O=C(O)c1ccc(/C=N/N2CCN(C3c4ccccc4-c4ccccc43)CC2)cc1 was read as DT40 TDP1 no CPT 4%, HT1080-NT tox 5%, IL1B secr inh -15, DT40 TDP1 CPT -15% and HT1080 IDH1KD tx 2%.
Screening CCOc1ccccc1C(C(=O)NC1CCCCC1)N(C(=O)c1csnn1)C1CC1 (stereo unspecified) returned DT40 TDP1 no CPT inconclusive, HT1080-NT tox 7%, IL1B secr inh inconclusive, DT40 TDP1 CPT -20% and HT1080 IDH1KD tx 5%.
`COc1ncc2nc(-c3cc(F)cc(F)c3)c(=O)n(CCC#N)c2n1` gave DT40 TDP1 no CPT -24% and DT40 TDP1 CPT -1%.
`COc1ccc(CCNC(=O)C(=O)NCC(c2cccs2)S(=O)(=O)c2ccc(C)cc2)cc1` (stereo unspecified) gave DT40 TDP1 no CPT 9.2µM* and DT40 TDP1 CPT inconclusive.
`O=C(NCc1ccc(F)cc1)c1cccc(S(=O)(=O)N2CCOCC2)c1` gave DT40 TDP1 no CPT 15%, HT1080-NT tox 4%, IL1B secr inh -5, DT40 TDP1 CPT 2% and HT1080 IDH1KD tx 19%.
CC1(C2CCN(Cc3c[nH]c4ccccc34)CC2)NC(=O)N(CCN2CCOCC2)C1=O (stereo unspecified) was read as DT40 TDP1 no CPT -24% and DT40 TDP1 CPT 5%.
`CCC(C)(C)C1CCc2[nH]nc(C(=O)NCc3ccc(Cl)cc3)c2C1` (stereo unspecified) gave DT40 TDP1 no CPT inconclusive, HT1080-NT tox 14%, IL1B secr inh -26, DT40 TDP1 CPT inconclusive and HT1080 IDH1KD tx 18%.
Screening CC1(CCC(=O)O)C(=O)CCC2C1CCC1(C)C2CCC1(C)O (stereo unspecified) returned DT40 TDP1 no CPT 1%, HT1080-NT tox 3%, IL1B secr inh -9, DT40 TDP1 CPT 0% and HT1080 IDH1KD tx 2%.
Screening CN(CC(=O)NC(=O)NC1CCCCC1)CC(=O)Nc1ccc(OC(F)(F)F)cc1 returned DT40 TDP1 no CPT inconclusive, HT1080-NT tox -1%, IL1B secr inh -70*, DT40 TDP1 CPT inconclusive and HT1080 IDH1KD tx -10%.
For COC(=O)C1CCCCN1Cc1ccc2c(c1)CN(C(=O)c1cc(C)nc3cc(F)ccc13)CCO2 (stereo unspecified) the results were DT40 TDP1 no CPT inconclusive and DT40 TDP1 CPT 11%[9.04 µM].
O=C1NC[C@H](Cc2ccccc2)N(C[C@H]2CCCN2C[C@H](Cc2ccccc2)N2C[C@H](Cc3ccc(O)cc3)N(CCc3ccccc3)C(=O)C2=O)C1=O was read as DT40 TDP1 no CPT inconclusive, HT1080-NT tox -23%, IL1B secr inh -52*, DT40 TDP1 CPT inconclusive and HT1080 IDH1KD tx inconclusive.

Screens as filed in PubChem.
